Compound activity: PubChem, National Center for Advancing Translational Sciences (NCATS)
A selection: hits, their analogues and other compounds. The true share with any hit is near 8%.
HT1080 IDH1KD tx: qHTS for induction of synthetic lethality in tumor cells producing 2HG: qHTS for the HT-1080-IDH1KD cell line; Potency, µM (top dose mostly 46.1 µM), for inactives: at the highest dose activity, negative = toxicity, usual class: cytotoxic; HT-1080 IDH1 knockdown viability, ATP luminescence, 48 h; AID 686971, 2013; 360,000 tested, 2% active;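 further: 0% = DMSO wells and -100% = cell-free medium wells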
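Using the IDH1-knockdown HT-1080 line run in the same batch and compound series as the NT line, viability after 48 h at 37 °C was determined by CellTiter-Glo luminescence and expressed as % activity.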
HT1080-NT tox: qHTS for induction of synthetic lethality in tumor cells producing 2HG: qHTS for the HT-1080-NT fibrosarcoma cell line | HT-1080-NT fibrosarcoma viability, CellTiter-Glo ATP luminescence, 48 h | Potency, µM (highest dose often 46.1 µM), without a hit: at the top dose activity, negative = less viability, most hits filed as cytotoxic | 360,000 tested, 1.6% active | AID 686970, 2013;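 further: NT is the 2HG producing partner of a matched IDH1 knockdown line; 0% = DMSO-treated cells and -100% = media-only wells without cells; nearly all actives have a fitted effect of over 55% in size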
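Fibrosarcoma NT cells, 750 per well in 5% FBS RPMI, were exposed to compound for 48 hours. Viability: CellTiter-Glo luminescence.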
MCF10A rereplic: A quantitative high throughput screen for small molecules that induce DNA re-replication in MCF 10a normal breast cells; MCF 10A DNA re-replication, Hoechst nuclear intensity, 48 h; Potency, µM (series often up to 46.1 µM), inactives show top-dose activity, positive = re-replication, usual class: activators; 350,000 tested, 2.9% active; AID 624296, 2012; further: % of control where 0% means no effect; nearly all actives have a fitted effect of over 50% in size
SW480 rerep: A quantitative high throughput screen for small molecules that induce DNA re-replication in SW480 colon adenocarcinoma cells. SW480 DNA re-replication, Hoechst DNA content imaging, 48 h. Potency, µM (doses to about 46.1 µM), without a hit: top-dose re-replication activation, hits mostly activators. 340,000 tested, 1.8% active; further: % of control where 0% means no effect; nearly all actives have a fitted effect of over 55% in size
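250 cells/well; 23 nL cpd via pin tool; 48 hr, 37 C, 5% CO2; Hoechst 40 min; imager read of total nuclear intensity, ex 405/em 500-530 nm.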
KB-V1 cytotox: qHTS assay for MDR1-selective chemotherapeutics: Primary screen using the drug-selected MDR subline cells KB-V1 | KB-V1 MDR cells viability, CellTiter-Glo, 72 h | Potency, µM (highest dose often 46.1 µM), hits mostly cytotoxic | 400,000 tested, 3.4% active | AID 1347076, 2019; further: on the % scale 0 is the no-effect control and ±100 the full control effect; nearly all actives have a fitted effect of over 60% in size
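Drug-selected KB-V1 cells, grown in DMEM lacking phenol red with 10% FBS, receive compound titrations; after three days at 37 degrees C, surviving cell ATP is quantified by CellTiter-Glo luminescence and responses normalized and curve-fitted.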
KB-3-1 tox: qHTS assay for MDR1-selective chemotherapeutics: Primary screen using the parental adenocarcinoma cell KB-3-1. KB-3-1 viability, CellTiter-Glo ATP luminescence, 72 h. Potency, µM (series often up to 46.1 µM), actives largely listed as cytotoxic. 400,000 tested, 1.4% active. AID 1347075, 2019; further: on the % scale 0 is the no-effect control and ±100 the full control effect; nearly all actives have a fitted effect of over 60% in size
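Parental KB-3-1 viability, qHTS format: 72 h compound exposure, 37 °C; CellTiter-Glo; media-only wells and DMSO plates as controls; concentration-effect fits on corrected data.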
* hit, by the source's call; i = inactive; ? = inconclusive; . = no result given; [ ] = another dose, or the depositor's remark. The call rests on the fitted dose curve; in most records, active means well fitted curve in the direction sought with a large enough effect; inconclusive means small, poorly fitted or top-dose-only effect, or another doubt; inactive means no such curve, though single readings can be large; an effect the other way counts as inactive or inconclusive. Potency means the concentration at half of the fitted maximal effect.

SMILES | HT1080 IDH1KD tx | HT1080-NT tox | MCF10A rereplic | SW480 rerep | KB-V1 cytotox | KB-3-1 tox
CC(NC(=O)OCc1ccccc1)C(=O)Oc1cc2oc(=O)cc(-c3ccccc3)c2cc1Cl (stereo not given) | -6% | 0% | 18µM* | ? | i | i
CCc1nc(C)c(-c2ccccc2)c(=O)[nH]1 | 9% | 12% | ? | 18µM* | i | i
Cc1cccc(C)c1NC(=O)C(c1ccccc1OC(F)(F)F)N1CCN(C/C=C/c2ccccc2)CC1 (stereo not given) | ? | ? | . | . | i | i
CCN1C(=O)CCC(C(=O)O)C1c1ccc(OC)cc1 (stereo not given) | 15% | 15% | ? | -63% | i | i
CC(/C=C/C=C(\C)C(=O)O[C@@H]1O[C@H](CO[C@@H]2O[C@H](CO)[C@@H](O)[C@H](O)[C@H]2O)[C@@H](O)[C@H](O)[C@H]1O)=C\C=C\C=C(C)\C=C\C=C(/C)C(=O)O[C@@H]1O[C@H](CO[C@@H]2O[C@H](CO)[C@@H](O)[C@H](O)[C@H]2O)[C@@H](O)[C@H](O)[C@H]1O | . | . | 0% | -3% | . | .
Nc1nc2ncn(COCCO)c2c(=O)[nH]1 | . | . | . | . | i | i
O=C(C[C@H]1C[C@H](C(=O)N2CCOCC2)[C@@]2(CCC3CCCC3)c3[nH]c4ccc(Cl)cc4c3CCN2C1=O)NCCCn1ccnc1 | ? | ? | ? | 4% | i | ?
COc1ccc2nc(NC(=O)Nc3ccccc3OC)sc2c1 | ? | ? | ? | 2.9µM* | 4.6µM* | 5.2µM*
Cc1ccccc1S(=O)(=O)N1C[C@H]2CON(C)[C@H]2C[C@H]1c1cccc(-c2ccc(C#N)cc2)c1 | -12% | 0% | -3% | 4.1µM* | i | i
CC(=O)N(C)c1ccc(OCC(O)Cn2c3ccc(Cl)cc3c3cc(Cl)ccc32)cc1 (stereo not given) | ? | -16% | ? | ? | 21µM* | 21µM*
COc1cc2oc3ccc(C#Cc4ccccn4)cc3c(=O)c2cc1OC | -1% | 11% | 21µM* | ? | ? | i
Cc1c(C(=O)NCc2ccc([N+](=O)[O-])cc2)sc(=O)n1Cc1ccc2c(c1)OCO2 | -30% | ? | . | . | 15µM* | i
O=C(Nc1ccncc1)C1CCN(S(=O)(=O)c2ccc(Cl)c(C(F)(F)F)c2)CC1 | -18% | 2%[9.24 µM] | ? | 0% | ? | 5.8µM*
Cc1cc(=O)oc2ccc(OC(=O)CC(C)C)cc12 | 11% | 2% | ? | -3% | i | i
O=C(Cc1csc(Nc2nc(=S)[nH]c3ccccc23)n1)NCc1ccc(Cl)cc1 | -18% | -2% | 16µM* | ? | i | i
COc1ccc(-c2cc(C(=O)NC(C)c3ccccc3)c3cc(C(C)C)ccc3n2)cc1 (stereo not given) | . | . | . | . | i | i
COc1ccc(C2c3cc4c(cc3OC(N3CCOCC3)C2C)OCO4)c(OC)c1 (stereo not given) | ? | ? | 2.9µM* | ? | ? | 4.6µM*
COc1cc(/C=C/c2ccc3c(Br)cc(Br)c(O)c3n2)ccc1O | ? | ? | 13µM* | ? | i | ?
COC(=O)c1nn(-c2cccc(C)c2)c2nnc(Cc3ccccc3)c(=O)n12 | 12% | 11% | 0% | ? | i | i
Cc1cccc(C(=O)N2CCc3cc(CNC(=O)COc4ccc(Cl)cc4)ccc32)c1 | . | . | . | . | i | i
Cc1ccc(/C=N/NC(=O)c2cc(-c3ccc(C)o3)[nH]n2)cc1 | 21µM* | ? | 4.6µM* | ? | ? | ?
COc1ccc(Cn2c(=O)[nH]c3cc(C(=O)N4CCN(c5ccccc5OC)CC4)ccc3c2=O)cc1 | -19% | ? | 13% | ? | ? | 21µM*
COc1ccc(C(=O)/C=C/C(=O)N(CC(=O)NCCC(C)C)Cc2cccs2)c(O)c1 | -16% | -2% | -2% | ? | 10µM* | i
CCC1(C)Cc2c(sc3nc(SC)n(-c4ccc(C)cc4)c(=O)c23)CO1 (stereo not given) | . | . | . | . | i | i
Cc1cc2nc(-c3cccc(Cl)c3)c(Cc3cccc(Cl)c3)n2c(C)c1Br | 2% | 6% | . | . | i | ?
SMILES | HT1080 IDH1KD tx | HT1080-NT tox | MCF10A rereplic | SW480 rerep | KB-V1 cytotox | KB-3-1 tox
Cc1cc(C)c(S(=O)(=O)N2CCCOC2CNC(=O)C(=O)NCCc2c[nH]c3ccccc23)c(C)c1 (stereo not given) | -28% | -1% | -2% | 13% | 16µM* | i
CCc1nnc(NC(=O)C2CCCN2C(=O)Nc2ccc(C)cc2)s1 (stereo not given) | 9% | 10% | -6% | -22% | i | i
Nc1c2c(nc3ccc(Br)cc13)N(c1ccccc1)CC2 | ? | ? | 15µM* | 15µM* | ? | i
Cc1cc(Cl)ccc1NC(=S)N1CCN(Cc2ccccc2)CC1 | 18% | 8% | 12% | -42% | 23µM* | i
COc1cccc(NCc2nnc(SC(C(=O)N(C)C)c3ccccc3)n2C2CCCCC2)c1 (stereo not given) | . | . | . | . | i | i
CC1(C)CC(=O)C(C2C3=C(CC(C)(C)CC3=O)Oc3ccccc32)C(=O)C1 (stereo not given) | -6% | 28% | 4% | -6% | i | i
CCn1c(SCc2ccc(F)cc2Cl)nnc1-c1nonc1NC(C)=O | . | . | . | . | i | i
COc1ccc(NC(=O)C2CCCN(C(=O)c3cnn(-c4ccc(F)cc4)c3-n3cccc3)C2)cc1 (stereo not given) | . | . | . | . | i | i
COc1ccc(NC(=O)C(=O)NCCc2csc(-c3ccc(Cl)cc3)n2)cc1OC | . | . | . | . | i | i
Cc1noc(C)c1COc1ccc(C(=O)NCCc2ccccn2)cc1 | 0% | 1% | 3.3µM* | 5% | i | i
COc1cccc(CC(=O)N2CCN(c3ccccc3[N+](=O)[O-])CC2)c1 | -9% | 20% | 0% | 8% | i | i
COc1cc(C=C(c2nc3ccccc3s2)c2nc3ccccc3s2)ccc1O | ? | ? | 21µM* | ? | i | i
COCCn1c(=NC(=O)CSCC(=O)NC2CCCCC2)sc2cc(OC)ccc21 | -2% | -2% | 14% | 5% | 2.9µM* | ?
COc1ccc(CCNC(=O)C2(c3cccs3)CCOCC2)cc1OC | . | . | . | . | i | i
COc1ccccc1N1CCN(C(=O)/C=C/c2cccc([N+](=O)[O-])c2)CC1 | -21% | -2% | 1% | -91% | i | i
COc1ccccc1-c1nc2ccccc2nc1-c1ccccc1 | -1% | -1% | ? | 1% | i | i
